Assay results as given in the supplement of paper PMC4466140.

These binders were tested against CaNbp2 (assay: SPOT peptide array binding signal intensity (averaged, normalized) (arbitrary units (background-subtracted, floor 0; scale differs between SH3 domains)); higher = stronger binding of the SH3 domain to the peptide).
How it was run: (§1)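 Binding signal refers to normalized, background-subtracted spot intensity averaged over replicates, expressed in arbitrary units that differ between domains. GST-fused SH3 domains from four yeast species were incubated at 10 μg/ml overnight at 4°C on cellulose membranes of synthetic 15-mer peptides with cysteines replaced by serines. Bound protein was detected with anti-GST antibody, an HRP anti-mouse secondary and luminol, and quantified with Genespotter.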

| Binder | SPOT peptide array binding signal intensity |
| --- | --- |
| RPVPRRPSQPLNTLS | 1770 |

Each binder was assayed against CaRvs167 in the same assay as above.
How it was run: as §1

| Binder | SPOT peptide array binding signal intensity |
| --- | --- |
| RPVPRRPSQPLNTLS | 1240 |

Each binder was assayed against CaRvs167-3 in the same assay as above.
How it was run: as §1

| Binder | SPOT peptide array binding signal intensity |
| --- | --- |
| RPVPRRPSQPLNTLS | 6 |

Each binder was assayed against CaSho1 in the same assay as above.
How it was run: as §1

| Binder | SPOT peptide array binding signal intensity |
| --- | --- |
| RPVPRRPSQPLNTLS | 19.5 |

The binders below were run against CaSla1-D1-D2 in the same assay as above.
How it was run: as §1

| Binder | SPOT peptide array binding signal intensity |
| --- | --- |
| RPVPRRPSQPLNTLS | 796 |

Each binder was assayed against CaSla1-D3 in the same assay as above.
How it was run: as §1

| Binder | SPOT peptide array binding signal intensity |
| --- | --- |
| RPVPRRPSQPLNTLS | 5 |

These binders were tested against ScAbp1 in the same assay as above.
How it was run: as §1

| Binder | SPOT peptide array binding signal intensity |
| --- | --- |
| RPVPRRPSQPLNTLS | 280 |

Each binder was assayed against ScBbc1 in the same assay as above.
How it was run: as §1

| Binder | SPOT peptide array binding signal intensity |
| --- | --- |
| RPVPRRPSQPLNTLS | 514 |

The binders below were run against ScBem1-D1 in the same assay as above.
How it was run: as §1

| Binder | SPOT peptide array binding signal intensity |
| --- | --- |
| RPVPRRPSQPLNTLS | 6.5 |

The binders below were run against ScBzz1-D1 in the same assay as above.
How it was run: as §1

| Binder | SPOT peptide array binding signal intensity |
| --- | --- |
| RPVPRRPSQPLNTLS | 43.2 |

What follows are binders tested against ScBzz1-D2 in the same assay as above.
How it was run: as §1

| Binder | SPOT peptide array binding signal intensity |
| --- | --- |
| RPVPRRPSQPLNTLS | 25.8 |

Each binder was assayed against ScCyk3 in the same assay as above.
How it was run: as §1

| Binder | SPOT peptide array binding signal intensity |
| --- | --- |
| RPVPRRPSQPLNTLS | 22 |

The binders below were run against ScFus1 in the same assay as above.
How it was run: as §1

| Binder | SPOT peptide array binding signal intensity |
| --- | --- |
| RPVPRRPSQPLNTLS | ≤ 0 |

Each binder was assayed against ScHof1 in the same assay as above.
How it was run: as §1

| Binder | SPOT peptide array binding signal intensity |
| --- | --- |
| RPVPRRPSQPLNTLS | 0.5 |

The binders below were run against ScHse1 in the same assay as above.
How it was run: as §1

| Binder | SPOT peptide array binding signal intensity |
| --- | --- |
| RPVPRRPSQPLNTLS | 389 |

What follows are binders tested against ScLsb1 in the same assay as above.
How it was run: as §1

| Binder | SPOT peptide array binding signal intensity |
| --- | --- |
| RPVPRRPSQPLNTLS | 258 |

These binders were tested against ScLsb2 in the same assay as above.
How it was run: as §1

| Binder | SPOT peptide array binding signal intensity |
| --- | --- |
| RPVPRRPSQPLNTLS | 56 |

Each binder was assayed against ScLsb3 in the same assay as above.
How it was run: as §1

| Binder | SPOT peptide array binding signal intensity |
| --- | --- |
| RPVPRRPSQPLNTLS | 5960 |

Each binder was assayed against ScLsb4 in the same assay as above.
How it was run: as §1

| Binder | SPOT peptide array binding signal intensity |
| --- | --- |
| RPVPRRPSQPLNTLS | 1750 |

The binders below were run against ScMyo3 in the same assay as above.
How it was run: as §1

| Binder | SPOT peptide array binding signal intensity |
| --- | --- |
| RPVPRRPSQPLNTLS | 2 |

What follows are binders tested against ScMyo5 in the same assay as above.
How it was run: as §1

| Binder | SPOT peptide array binding signal intensity |
| --- | --- |
| RPVPRRPSQPLNTLS | 1.25 |

Each binder was assayed against ScNbp2 in the same assay as above.
How it was run: as §1

| Binder | SPOT peptide array binding signal intensity |
| --- | --- |
| RPVPRRPSQPLNTLS | 3100 |

Each binder was assayed against ScPex13 in the same assay as above.
How it was run: as §1

| Binder | SPOT peptide array binding signal intensity |
| --- | --- |
| RPVPRRPSQPLNTLS | 1420 |

The binders below were run against ScRvs167 in the same assay as above.
How it was run: as §1

| Binder | SPOT peptide array binding signal intensity |
| --- | --- |
| RPVPRRPSQPLNTLS | 2300 |

Each binder was assayed against ScSho1 in the same assay as above.
How it was run: as §1

| Binder | SPOT peptide array binding signal intensity |
| --- | --- |
| RPVPRRPSQPLNTLS | 163 |

Each binder was assayed against ScSla1-D1-D2 in the same assay as above.
How it was run: as §1

| Binder | SPOT peptide array binding signal intensity |
| --- | --- |
| RPVPRRPSQPLNTLS | 1000 |

These binders were tested against ScSla1-D3 in the same assay as above.
How it was run: as §1

| Binder | SPOT peptide array binding signal intensity |
| --- | --- |
| RPVPRRPSQPLNTLS | 18 |

Each binder was assayed against SpAbp1-D1 in the same assay as above.
How it was run: as §1

| Binder | SPOT peptide array binding signal intensity |
| --- | --- |
| RPVPRRPSQPLNTLS | 147 |

The binders below were run against SpBbc1 in the same assay as above.
How it was run: as §1

| Binder | SPOT peptide array binding signal intensity |
| --- | --- |
| RPVPRRPSQPLNTLS | 380 |

The binders below were run against SpBzz1-D1 in the same assay as above.
How it was run: as §1

| Binder | SPOT peptide array binding signal intensity |
| --- | --- |
| RPVPRRPSQPLNTLS | 466 |

These binders were tested against SpBzz1-D2 in the same assay as above.
How it was run: as §1

| Binder | SPOT peptide array binding signal intensity |
| --- | --- |
| RPVPRRPSQPLNTLS | 1.5 |

Each binder was assayed against SpCyk3 in the same assay as above.
How it was run: as §1

| Binder | SPOT peptide array binding signal intensity |
| --- | --- |
| RPVPRRPSQPLNTLS | 6.75 |

Each binder was assayed against SpHof1 in the same assay as above.
How it was run: as §1

| Binder | SPOT peptide array binding signal intensity |
| --- | --- |
| RPVPRRPSQPLNTLS | 297 |

The binders below were run against SpHof1-2 in the same assay as above.
How it was run: as §1

| Binder | SPOT peptide array binding signal intensity |
| --- | --- |
| RPVPRRPSQPLNTLS | 441 |

These binders were tested against SpHof1-3 in the same assay as above.
How it was run: as §1

| Binder | SPOT peptide array binding signal intensity |
| --- | --- |
| RPVPRRPSQPLNTLS | 278 |

Each binder was assayed against SpHse1 in the same assay as above.
How it was run: as §1

| Binder | SPOT peptide array binding signal intensity |
| --- | --- |
| RPVPRRPSQPLNTLS | 297 |

What follows are binders tested against SpLsb1 in the same assay as above.
How it was run: as §1

| Binder | SPOT peptide array binding signal intensity |
| --- | --- |
| RPVPRRPSQPLNTLS | 350 |

Each binder was assayed against SpLsb4 in the same assay as above.
How it was run: as §1

| Binder | SPOT peptide array binding signal intensity |
| --- | --- |
| RPVPRRPSQPLNTLS | 5510 |

Each binder was assayed against SpMyo1 in the same assay as above.
How it was run: as §1

| Binder | SPOT peptide array binding signal intensity |
| --- | --- |
| RPVPRRPSQPLNTLS | 37.8 |

Each binder was assayed against SpNbp2 in the same assay as above.
How it was run: as §1

| Binder | SPOT peptide array binding signal intensity |
| --- | --- |
| RPVPRRPSQPLNTLS | 81.5 |

The binders below were run against SpPex13 in the same assay as above.
How it was run: as §1

| Binder | SPOT peptide array binding signal intensity |
| --- | --- |
| RPVPRRPSQPLNTLS | 4.25 |

Each binder was assayed against SpRvs167 in the same assay as above.
How it was run: as §1

| Binder | SPOT peptide array binding signal intensity |
| --- | --- |
| RPVPRRPSQPLNTLS | 3150 |

What follows are binders tested against SpSla1-D1-D2 in the same assay as above.
How it was run: as §1

| Binder | SPOT peptide array binding signal intensity |
| --- | --- |
| RPVPRRPSQPLNTLS | 13 |

The binders below were run against SpSla1-D3 in the same assay as above.
How it was run: as §1

| Binder | SPOT peptide array binding signal intensity |
| --- | --- |
| RPVPRRPSQPLNTLS | 2 |
